Assay outcomes as filed in PubChem BioAssay.
ROC1-CUL1 inh: human ROC1-CUL1 E3 ligase inhibition; P62877+Q13616; in vitro K48 di-Ub FRET, acceptor:donor ratio, 45 min; inhibition, % at 10 µM; 140,000 tested, 0.6% active; in the data active means inhibition above about 25%
Target sequence (P62877 whole entry, looked up): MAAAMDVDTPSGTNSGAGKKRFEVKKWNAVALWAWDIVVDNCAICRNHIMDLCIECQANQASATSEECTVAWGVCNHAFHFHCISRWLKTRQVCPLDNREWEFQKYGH
Target sequence (Q13616 whole entry, looked up): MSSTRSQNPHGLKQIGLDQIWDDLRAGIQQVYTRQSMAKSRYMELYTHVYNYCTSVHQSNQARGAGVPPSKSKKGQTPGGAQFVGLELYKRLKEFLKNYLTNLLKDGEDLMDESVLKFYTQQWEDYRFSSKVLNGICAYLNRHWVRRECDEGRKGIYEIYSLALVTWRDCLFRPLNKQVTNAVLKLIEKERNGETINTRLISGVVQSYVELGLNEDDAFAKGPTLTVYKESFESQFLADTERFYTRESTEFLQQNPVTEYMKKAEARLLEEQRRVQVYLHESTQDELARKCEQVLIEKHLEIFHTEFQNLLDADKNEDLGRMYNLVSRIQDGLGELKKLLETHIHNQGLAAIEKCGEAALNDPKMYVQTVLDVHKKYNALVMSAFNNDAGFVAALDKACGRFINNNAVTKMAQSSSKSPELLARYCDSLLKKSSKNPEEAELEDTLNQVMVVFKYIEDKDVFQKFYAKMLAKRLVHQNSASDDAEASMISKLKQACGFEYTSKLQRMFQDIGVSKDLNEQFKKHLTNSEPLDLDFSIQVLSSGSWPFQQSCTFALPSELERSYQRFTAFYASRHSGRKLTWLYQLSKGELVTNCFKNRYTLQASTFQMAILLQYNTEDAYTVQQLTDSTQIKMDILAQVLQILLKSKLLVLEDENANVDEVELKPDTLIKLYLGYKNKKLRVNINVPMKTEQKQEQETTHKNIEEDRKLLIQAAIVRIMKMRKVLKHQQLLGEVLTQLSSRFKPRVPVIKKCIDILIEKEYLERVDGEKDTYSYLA
Active calls of the source: *. Many of the other results were omitted from the sample, so hits are more common in it than they were.

SMILES | ROC1-CUL1 inh
C/C(=C1/C(=O)NN=C1c1ccc(Cl)cc1Cl)N(C)C | 1
CC(CNC(=O)Cn1nnnc1CN1CCCC1)Oc1cccnc1 (stereo not drawn) | 1
COc1ccc(CNC(=O)c2nn3c(C(F)(F)F)cc(-c4ccc(Br)cc4)nc3c2Br)cc1 | -7
CC(c1ccon1)N(C)C(=O)CC1(c2ccc(-c3ccccc3)cc2)CC(=O)N(C)C1=O (stereo not drawn) | -3
COC(=O)c1ccc(N2NC(=O)/C(=C/c3ccc(-c4ccc(Cl)c(C(=O)O)c4)o3)C2=O)cc1 | 35*
O=C1NN(c2ccc(I)cc2)C(=O)/C1=C\c1ccc(Br)cc1 | 59*
Cc1cc(=O)oc2cc(OC(=O)c3ccc(=O)oc3)ccc12 | 8
CCc1cccc(C)c1NC(=O)COc1ccc2c(=O)c(-c3ccccc3)coc2c1 | -3
CN(CCOC(c1ccccc1)c1ccccc1)CCc1ccccc1 | 4
CCc1ccc(N2NC(=O)/C(=C/c3cccc(OC(C)=O)c3)C2=O)cc1 | 11
O=C(COc1ccccc1-c1ccnn1-c1ccccc1)N/N=C/c1coc2ccc(Cl)cc2c1=O | 60*
CN(Cc1cccc2cnccc12)C(=O)Cn1nnnc1CN1CCCC1 | 2
CCOc1cc(/C=C2/C(=O)NN(c3ccc(C(=O)OC)cc3)C2=O)cc(Br)c1OC(C)=O | 19
COC(=O)c1sc2ncccc2c1NC(=O)c1ccc(C)cc1 | 6
O=C(O)c1sccc1-c1ccsc1C(=O)O | -1
CCn1c(Cc2ccccc2)nnc1SCC(=O)Nc1cc(C)ccc1C | -1
COc1ccccc1NC(=O)C(=O)N/N=C/c1c[nH]c2ccccc12 | 4
N#Cc1cc(C#N)c(SCc2ccccn2)nc1N | -9
CN1C(=O)CC(=NC(=O)Nc2cccc(C(F)(F)F)c2)N(C)C1=O | -7
CCCCCCCC1=NN2C(=N)/C(=C/c3ccc(-c4ccc(F)cc4)o3)C(=O)N=C2S1 | 8
Cc1ccc(N2NC(=O)/C(=C/c3ccc(F)cc3)C2=O)cc1C | 78*
O=C1NN(c2cccc(F)c2)C(=O)/C1=C/c1ccc(-c2ccc(Cl)cc2)o1 | 5
Cc1cc(-c2ccccc2)nc2oc3c(=S)nc[nH]c3c12 | 9
O=S(=O)(NCCO)c1ccccc1 | 4
COc1cc2c(cc1OC)/C(=C/CC1(C)C(=O)CCC1=O)CCS2 | 13
SMILES | ROC1-CUL1 inh
O=C(CSc1nc(-c2ccc(F)cc2)nc2c1Cc1ccccc1O2)Nc1cccc(C(=O)O)c1 | 25*
CCN1CCC(N2CCC(n3nccc3NC(=O)c3ccc4c(c3)OCO4)CC2)CC1 | -1
O=C(O)CSc1cc(NS(=O)(=O)c2ccc(Br)cc2)c2ccccc2c1O | 102*
CCN1C(=O)/C(=C\c2ccc(Cl)cc2)N=C1SCC(=O)NCc1ccccc1 | 5
O=C1NN(c2ccc(I)cc2)C(=O)/C1=C\c1ccc(O)cc1O | -15
Nc1c(C(=O)Nc2ccccc2F)sc2nc3c(cc12)CCCCC3 | 2
Cc1cc(C=C2C(=O)NC(=S)NC2=O)c(C)n1-c1sc2c(c1C(=O)Nc1ccccc1)CCCC2 | -2
COc1cc(/C=C2/C(=O)NN(c3ccc(Br)cc3)C2=O)cc(Br)c1OC | 7
Cc1cc2cccc(NC(=O)Cn3ncc(N4CCNCC4)cc3=O)c2o1 | -1
C[n+]1c2cc3ccccc3cc2n2nc3c(cc21)c1cccc2cccc3c21 | 97*
Cc1ccc(Nc2nc(Cl)nc(N3CCOCC3)n2)cc1Cl | -6
CC(C)C1=NN2C(=N)/C(=C/c3ccc(-c4cc(Cl)cc(Cl)c4)o3)C(=O)N=C2S1 | -1
CCOC(=O)c1c(-c2ccccc2)csc1NC(=O)CSc1cc(C)c2ccccc2n1 | -1
Cc1ccc(OCc2nnc(SCC(=O)Nc3cccc(Cl)c3C)n2C)cc1 | 2
CCCCCC1=NN2C(=N)/C(=C\c3ccc([N+](=O)[O-])o3)C(=O)N=C2S1 | 101*
Cc1ccc(S(=O)(=O)N(C)c2ccc(OCC(=O)Nc3ccc(Cl)c(Cl)c3)cc2)cc1 | 10
